# Screening data (PubChem)
# Tb PGK inh: blocks T. brucei phosphoglycerate kinase; P07378; PGK/GAPDH coupled, Kinase-Glo luminescence, 60 min; Potency, µM (series often up to 57.5 µM), for the others: at the highest dose activity change, negative = inhibition, most hits filed as inhibitors; actives 0.043% (n = 380,000); also: potency is read from the fitted curve at half-maximal effect; % is scaled to controls: 0 for no effect and ±100 for the full control effect; nearly all actives have a fitted effect of over 60% in size
#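 Luminescent ATP detection (Kinase-Glo Plus) follows a 60-minute room-temperature incubation, with wells lacking PGK as controls. Buffer: 100 mM TEA (pH 7.6), 5 mM MgCl2, 0.01% Tween-20. Coupling enzyme GAPDH (100 nM final) supplies unstable 1,3-BPG in-well.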
# PINK1 expr mod: modulators of PINK1 expression | PINK1 immunofluorescence, high-content cytometry, 24 h | Potency, µM (series often up to 76.6 µM), for inactives: top-dose activation (PINK1 increase), most hits filed as activators | actives 0.2% (n = 410,000) | AID 624263; active = well fitted activation curve with a large enough effect; inconclusive = small, poorly fitted or top-dose-only effect; cell line not stated here; also: potency is read from the fitted curve at half-maximal effect; % of control where 0% means no effect; nearly all actives have a fitted effect of over 65% in size
#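 Measures PINK1 amount and localization on or inside mitochondria by immunofluorescence. Stable cells get compounds at 5 concentrations for 24 hours before fixation and staining; CCCP controls included.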
# GLS inh: glutaminase GLS (human) inhibition. O94925. GLS enzymatic activity, qHTS titration. Potency, µM (top dose mostly 45.5 µM), for the others: top-dose activity change, negative = inhibition, most hits filed as inhibitors. actives 0.21% (n = 410,000). AID 624170; also: potency is read from the fitted curve at half-maximal effect; % is scaled to controls: 0 for no effect and ±100 for the full control effect
#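 Read-out is an Amplex red fluorescence increase coupled through glutamate oxidase and HRP, measured before and after 30 min room-temperature incubation. hKGA is in 45 mM KH2PO4 (pH 8.2) with 0.02% Tween-20; glutamine added as 1mM solution.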
# CCT modulator: changes cytosolic chaperonin activity | purified chaperonin ATPase assay, HTRF ADP detection, 30 min | activity change, % (concentration not given with the values), hits read low | actives 0.3% (n = 360,000); in the data active = activity change below about -30%; also: % is scaled to controls: 0 for no effect and ±100 for the full control effect
#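 Nucleotide hydrolysis assay: TRiC at 20–40 nM final (set by batch activity) with 10 uM ATP, 30 min at 37 °C, in presence of 76 uM compound. Detection by competitive ADP HTRF, 30 min ambient.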
# PI4K2A inh: blocks human PI4K2A kinase activity; Q9BTU6; purified PI4K2A, ADP-Glo luminescence, 1 h; hits give low values; activity change, negative = inhibition, % at 76.9 µM; actives 0.13% (n = 420,000); in the data active = activity change below about -50%; inconclusive = mostly about -30% to -49%;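 also: -100% = wells without enzyme as full effect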
# Target sequence (Q9BTU6 whole entry, looked up): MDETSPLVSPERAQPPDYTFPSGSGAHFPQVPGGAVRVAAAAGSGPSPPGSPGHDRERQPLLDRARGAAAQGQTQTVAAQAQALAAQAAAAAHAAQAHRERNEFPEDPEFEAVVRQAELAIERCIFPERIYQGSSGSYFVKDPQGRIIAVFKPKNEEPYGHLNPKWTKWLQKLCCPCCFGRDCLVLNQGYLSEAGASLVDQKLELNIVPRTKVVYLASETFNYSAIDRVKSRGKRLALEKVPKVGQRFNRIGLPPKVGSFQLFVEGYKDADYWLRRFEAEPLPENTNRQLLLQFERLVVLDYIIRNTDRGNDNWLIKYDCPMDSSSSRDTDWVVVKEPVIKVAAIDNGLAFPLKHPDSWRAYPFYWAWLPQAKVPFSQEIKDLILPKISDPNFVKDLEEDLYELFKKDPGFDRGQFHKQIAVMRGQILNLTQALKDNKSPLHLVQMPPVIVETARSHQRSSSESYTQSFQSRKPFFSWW
#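 PI4K2A activity was measured by ADP-Glo luminescence: enzyme (4 ug/mL stock) and phosphatidylinositol (1.2 mM stock) in Tris pH 7.5/MgCl2/EGTA/Triton X-100 buffer were reacted with ATP (300 microM stock) for one hour at ambient temperature.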
# The depositor's hits bear a star; i = inactive; ? = inconclusive; . = no result shown; [ ] = remark or other dose. Hits are enriched below; roughly 0.78% of the tested compounds scored in any of these assays. Unless noted, calls follow the shape of the dose curve; as a rule, active = well fitted curve in the direction sought with a large enough effect; inconclusive = small, poorly fitted or top-dose-only effect, or another doubt; inactive = no such curve, though single readings can be large; an effect the other way counts as inactive or inconclusive.
SMILES,Tb PGK inh,PINK1 expr mod,GLS inh,CCT modulator,PI4K2A inh
Cn1nc(-c2ccccn2)nc2c(=O)n(C)c(=O)nc1-2,?,-2%,-5%,-2,-63*
Cc1ccc(-c2c(C(=O)N/N=C/c3c[nH]c4ccccc34)nnn2-c2nonc2N)cc1,i,-2%,15%,-74*,-4
Cc1c(C(=O)N2CCOCC2)c(S(=O)(=O)Nc2ccc(F)cc2)c(C)n1C,7%,1%,-7%,0,3
COc1ccc(-c2cc3c(nn2)-c2ccccc2C3=O)cc1,?,0%,7%,-2,-56*
COc1ccccc1Cn1c(=S)[nH]c2cc(C(=O)N3CCCC3)ccc2c1=O,-2%,4%,?,-1,-2
O=C(NC1CCCCC1)C(c1ccc(F)cc1)N(Cc1ccco1)C(=O)Cn1nnc2ccccc21 (centres undefined),0%,14µM*,-1%,-3,5
COc1ccc2nc(NC(=O)c3ccoc3C)sc2c1,?,5%[38.3 µM],-13%,-7,-85*
CCc1noc(C)c1C(=O)N1CCOc2ccc(CN3CCN(c4ccccn4)CC3)cc2C1,.,0%,.,.,.
Cc1cccc(C)c1N1C(=O)[C@@H]2C(c3ccccc3Cl)=NO[C@@H]2C1=O,6%,-2%,4%,0,3
O=C(NCCc1cccnc1)c1cnn(-c2ncc3c(n2)-c2ccccc2CC3)c1C1CC1,.,2%,.,.,.
O=C(NC1CCCCC1)C(c1ccccc1F)N(Cc1ccco1)C(=O)Cn1nnc2ccccc21 (centres undefined),i,6%,-7%,0,5
CCOc1ncccc1C(=O)Nc1nnc(C2CC2)s1,-14%,1%,-12%,-30*,-3
COc1cc(/C=C(/C#N)c2nc3ccccc3[nH]2)ccc1Oc1ncccc1[N+](=O)[O-],-2%,7.9µM*,5%,-2,11
COc1ccccc1Cn1c(=O)c2ccccc2n2c(SCC(=O)N3CCCCC3)nnc12,-11%,1%,16µM*,-1,-3
CN(C)S(=O)(=O)c1cccc(-n2sc3ccccc3c2=O)c1,-13%,2%,?,-2,-7
COC(=O)c1ccc(CN2CCOc3ccc(C(O)c4cccnc4)cc3C2)cc1 (centres undefined),.,-1%,.,.,.
CC(=O)Nc1ccc(S(=O)(=O)NCCc2cn3nc(C)c(C)nc3n2)cc1,0%,0%,-1%,-79*,-2
O=C(CC1SC(=O)N(c2ccccc2)C1=O)Nc1ccccc1 (centres undefined),-4%,-3%[38.3 µM],35%,-1,37
Cc1ccccc1NC(=O)Cc1nc(COC(=O)CSc2ccc(F)cc2)cs1,-7%,2%,-8%,-58*,3
COC(=O)[C@@H]1C[C@@H](NC(=O)c2cccc3c(C)c(C)[nH]c23)CN1Cc1cccc2ccccc12,.,1%,.,.,.
O=C(NCC1Cc2cc(F)cc(-c3cnccn3)c2O1)c1cccc(Cl)c1 (centres undefined),.,0%,.,.,.
Cc1ncc2c(c1CNC(=O)c1ccc3c(c1)OCO3)CCN(C(=O)c1cn3ccccc3n1)C2,.,0%,.,.,.
O=C(O)C1CCCN1S(=O)(=O)c1cc(Cl)ccc1Cl (centres undefined),-2%,0%[38.3 µM],2%,-56*,0
Cc1cc(C(=O)OCC(=O)Nc2cc(C)on2)c2ccccc2n1,-7%,0%,15%,-35*,-3
O=C1C2C3C=CC(CC3)C2C(=O)N1/N=C/c1ccc(O)c(O)c1 (centres undefined),-12%,-1%,-24%,-2,-3
SMILES,Tb PGK inh,PINK1 expr mod,GLS inh,CCT modulator,PI4K2A inh
CCc1c(C(=O)Nc2ccccc2)c(C)[nH]c(=S)c1C#N,0%,.,11µM*,0,3
Cc1c(C(=O)NCC2(N3CCOCC3)CCCC2)cnn1-c1nccc(-c2ccccc2F)n1,.,1%,.,.,.
Oc1c(Br)cc(Cl)cc1C=Nc1ccc(N2CCOCC2)cc1,3%,2%,13µM*,2,-12
Cc1ccc(-n2c(Cc3cccc4ccccc34)n[nH]c2=S)c(C)c1,-5%,4%,10µM*,-9,-2
CCC(=O)N/C(N)=N/c1nc(C)c2cc(OC)ccc2n1,-6%,3.5µM*,2%,1,9
COc1ccc(-c2cc3nc[nH]c(=O)c3s2)cc1,i,-1%,-14%,0,-16
CC(=O)N1CCC[C@H]1C(=O)NCC1Cc2cc(-c3cccc(OC(F)(F)F)c3)ccc2O1 (some centres undefined),.,0%,.,.,.
CCCNC(=O)COC(=O)c1cc(C)nc2ccccc12,2%,-2%,-10%,-2,2
CCC(CO)[n+]1c(C)cc(/C=C2\Sc3ccccc3N2Cc2ccccc2)cc1C (centres undefined),-1%,11µM*,5%,-2,2
Oc1ccc(/C=N/Nc2ncnc3nc[nH]c23)cc1,?,2%,8%,-1,-52*
CCn1ccc(NS(=O)(=O)c2ccc(N)cc2)nc1=O,.,.,.,.,1
CCN(CC)C(=O)CC(c1cc(OC)c(OC)c(OC)c1)c1c(OC)cc(OC)c2c(-c3ccccc3)cc(=O)oc12 (centres undefined),?,3%,11µM*,-1,-5
Cc1ccc(F)cc1S(=O)(=O)NCc1nc(N2CCCC2)c2cccc(C)c2n1,.,0%,.,.,.
CC(C)(C)c1cc(=O)n(-c2ccccc2)[nH]1,-25%,2%,4%,0,-54*
O=C(CCNC(=O)C1CCN(S(=O)(=O)c2ccccc2)CC1)NCc1cccc(C(F)(F)F)c1,i,1%,0%,1,-1
O=Cc1cnc(N2CCN(c3ccccc3)CC2)s1,2%,0%,16%,-2,-3
O=C(O)c1cccc(-n2c(/C=C/c3ccccc3)nc3ccccc3c2=O)c1,-4%,2%,-1%,0,4
COc1ccc(Cc2nnc(NN)[nH]c2=O)cc1OC,4%,2%,22µM*,0,-2
COc1cc(NCCCC(C)N)c2ncccc2c1 (centres undefined),i,4%,23%,1,-51*
O=C(Nc1ccccc1N1CCOCC1)c1ccccc1NS(=O)(=O)c1ccc(F)c(F)c1,-5%,14%,24%,-31*,-2
C[C@@H]1CN([C@@H](C)CO)C(=O)c2cc(NC(=O)C3CC3)ccc2O[C@@H]1CN(C)Cc1ccc(Cl)c(Cl)c1,-5%,12%,-6%,-41*,3
CCCCSc1c(C)c2cc3c(cc2[nH]c1=O)OCO3,-5%,5.6µM*,0%,-1,4
N[C@H](C(=O)O)c1ccc(O)cc1,.,.,.,.,i
O=C(O)c1cc(N/N=C/c2ccc3c(c2)OCO3)ccc1Cl,-8%,-1%,20%,0,-12
